Only some compounds are listed: those with a hit (about 7.3% of all), similar ones and a draw of the others.
FLuc inh: blocks purified firefly luciferase enzyme activity | P08659 | purified P. pyralis luciferase, luminescence, biochemical | Potency, µM (highest dose often 115 µM), most hits filed as inhibitors | actives 2.5% (n = 76,000) | AID 1347043; further: nearly all actives have a fitted effect of over 65% in size
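Purified 10nM P. pyralis luciferase with 10uM D-luciferin and 10uM ATP in 50mM Tris acetate pH 7.5, 10mM Mg acetate, 0.01% Tween-20, 0.05% BSA. qHTS titration; luminescence read by CCD imager.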
IP6K1 inhibitor: inhibitors of human IP6K1. Q92551. IP6K1 kinase, ADP-Glo luminescence, 2 h; stronger effect = lower value. activity change, % (series mostly up to about 58 µM). actives 0.81% (n = 140,000). AID 1645851; in the data active means activity change below about -25%
Target sequence (Q92551 whole entry, looked up): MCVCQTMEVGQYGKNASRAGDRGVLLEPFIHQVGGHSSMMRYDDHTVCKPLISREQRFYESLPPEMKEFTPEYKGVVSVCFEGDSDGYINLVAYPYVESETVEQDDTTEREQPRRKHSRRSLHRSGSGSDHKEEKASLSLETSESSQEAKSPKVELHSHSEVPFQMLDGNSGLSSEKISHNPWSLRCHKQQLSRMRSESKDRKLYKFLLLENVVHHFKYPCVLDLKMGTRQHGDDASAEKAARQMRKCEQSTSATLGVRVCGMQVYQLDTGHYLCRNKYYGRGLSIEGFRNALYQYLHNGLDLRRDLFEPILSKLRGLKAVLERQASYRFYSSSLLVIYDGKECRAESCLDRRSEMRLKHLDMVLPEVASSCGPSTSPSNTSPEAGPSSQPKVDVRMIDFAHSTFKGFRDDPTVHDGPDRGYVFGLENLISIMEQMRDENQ
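ADP-Glo luminescence measures ADP made by human IP6K1 during a 2 h RT reaction with ATP/IP6 (mix at 1.3 mM/130 uM); top library doses 57.5 and 19.1 uM final.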
HEK293 viab: reduces viability of HEK-293 SNCA reporter cells. actives 0.12% (n = 150,000). Potency, µM (top dose mostly 57.1 µM), hits mostly cytotoxic. HEK-293-SNCA-luc viability, GF-AFC fluorescence, 24 h; further: nearly all actives have a fitted effect of over 30% in size
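HEK-293-SNCA-luc cells (1500/well) plated 24 h, then exposed 24 h to a dilution series; GF-AFC added 30 min at 37C, fluorescence 405/540 nm; normalised to medium-only and DMSO wells, Hill fit.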
HEK293 tox: kills HEK 293 cells | HEK 293 viability, ATP luminescence (CellTiter-Glo), 48-72 h | Potency, µM (titrated, usually from 115 µM), actives largely listed as inhibitors | actives 6.6% (n = 94,000); further: nearly all actives have a fitted effect of over 60% in size
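Pintool-delivered compounds were incubated with HEK 293 cells (250 cells/well) at 37 degree Celsius for 48 or 72 hr. ATP-dependent luminescence (CellTiter-Glo) then reported remaining viable cells.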
SNCA expr inh: inhibitors of alpha-synuclein (SNCA) gene expression; HEK-293 SNCA-luciferase knock-in, luminescence, 24 h; Potency, µM (titrated, usually from 57.2 µM), hits mostly inhibitors; actives 0.17% (n = 140,000); further: nearly all actives have a fitted effect of over 45% in size
3T3 cytotox: kills NIH 3T3 cells. NIH 3T3 viability, CellTiter-Glo ATP luminescence, 48-72 h. Potency, µM (series often up to 96.7 µM), usual class: inhibitors. actives 4.3% (n = 94,000). AID 1345082; further: nearly all actives have a fitted effect of over 55% in size
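Viability of NIH 3T3 cells after 48 or 72 hr compound treatment at 37 °C was assessed by CellTiter-Glo, with luminescence imaged following a 10 min room-temperature step.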
A number is an active result; n = inactive; u = inconclusive; x = no result given; ! = not active in a repeat; [ ] = dose if it differs, or a comment. Unless noted, the call rests on the fitted dose curve; in most records, active means well fitted curve in the direction sought with a large enough effect; inconclusive means small, poorly fitted or top-dose-only effect, or another doubt; inactive means no such curve, though single readings can be large; an effect the other way counts as inactive or inconclusive.

SMILES	FLuc inh	IP6K1 inhibitor	HEK293 viab	HEK293 tox	SNCA expr inh	3T3 cytotox
Cc1cc(C)c(CNC(=O)c2cc(-c3ccccc3)cc3c2OCCN3C(C)C)c(=O)[nH]1	n	n	u	31.6µM	u	22.4µM
Cc1cc(C)cc(-c2ccc(CN3CCCC(NC(=O)c4ccc(F)cc4)C3)cc2)c1 (centres undefined)	x	n	n[12.5 µM]	n	n	n
C[S+](=O)([O-])c1cccc(-c2nnc3ccc(C(=O)NC4CCCC4)cn23)c1	x	n	n	n	n	n
Cc1noc(C)c1C(=O)N1CCC2(CC1)CC(NC(=O)NC(C)C)c1ccccc12 (centres undefined)	x	n	n	n	n	n
O=S(=O)(c1ccc(Cl)cc1)c1nnn2c1nc(NCc1ccc(F)cc1)c1ccccc12	x	n	n	u	n	32µM
CC(=O)Nc1cccc(-c2n[nH]c3c2CC(=O)N(Cc2ccccc2)C3)c1	n	n	n	100µM	u	u
COc1ccc(C2(C(=O)N3c4ccccc4CC3c3noc(C4CCOCC4)n3)CC2)cc1 (centres undefined)	25µM	n	n	u	n	u
CCCCOC(=O)N1CCC2(CC1)[C@@H](C(=O)OCC)[C@@H](O)C(=O)N2C	x	n	x	n	x	u
CC(=O)N1CCN(c2cc(-c3noc([C@@H]4CCCN4Cc4ccc(N(C)C)cc4)n3)ccn2)CC1	n	n	n	18µM	n	n
CCOc1ccccc1NC(=O)CN1C(=O)NC(c2ccc(Cl)cc2)C2=C1COC2=O (centres undefined)	n	n	n	u	u	u
COCc1nc2nc(-c3ccccc3)c(-c3ccc([S+](C)(=O)[O-])cc3)cc2n1C	n	n	n	n	n	89µM
COCc1nncn1C1CCN(C(=O)Cc2ccccc2Cl)CC1	n	n	n	n	n	n
CN(C)c1ccc(-c2nc(-c3nnn4c3COC(c3ccccc3Cl)C4)no2)cc1 (centres undefined)	n	n	n	n	n	n
Clc1cccc(-c2csc(-c3nc(-c4ccc(Br)s4)cs3)n2)c1	x	n	n	x	n	x
COC(=O)c1cccc(C(=O)N2CCC(Cc3nc(-c4ccc(OC)cc4)no3)CC2)c1	n	n	n	56.2µM	u	u
CCCn1cnnc1CNC(=O)CC1C(=O)NCCN1Cc1ccoc1 (centres undefined)	n	n	n	n	n	n
COc1ccc(NC(=O)[C@@H]2C[C@@H](c3cccc(C(F)(F)F)c3)N(C)C2)cc1	n	n	n	u	n	u
O=C(c1cc2ccccc2[nH]1)N1CCN(c2cc(-c3ccccc3)[nH]n2)CC1	u	n	n	u	n	35µM
CC(C)(C)OC(=O)N1CC(Nc2ccc(O)cc2)C1	x	n	u	44.7µM	u	28.2µM!
COc1ncccc1-c1nccc2c(=O)cc(N(C)c3ccccc3)oc12	n	n	n	u	n	35.5µM
O=c1[nH]c(C2CCCN(Cc3ccccc3)C2)nn1-c1ccccc1 (centres undefined)	n	n	n	100µM	n	89.1µM
O=C1[C@@H]2C[C@@H](CN2CC2CC2)Oc2ccccc2N1Cc1cccnc1	n	n	n	u	n	n
COC(=O)[C@@H]1Cc2c([nH]c3ccccc23)[C@H]2C[C@@H](NCCN3CCOCC3)C[C@@H](c3ccc(C(F)(F)F)cc3)N21	n	n	u	7.94µM	u	14.1µM
CCN1c2cc(C(=O)NCc3ccccc3)ccc2C(=O)N2CCCCCC21 (centres undefined)	n	n	n[12.5 µM]	40µM	n	n
O=C(Nc1ccc(Cl)cc1)c1nc2c(o1)CCN(Cc1ccncc1)CC2	n	n	n	u	n	u
SMILES	FLuc inh	IP6K1 inhibitor	HEK293 viab	HEK293 tox	SNCA expr inh	3T3 cytotox
CN1CCC(C(=O)N2CCC3(CC2)CC(N[S+](C)(=O)[O-])c2ccccc23)CC1 (centres undefined)	x	n	n	n	n	n
CCOCC1(C)COc2ccc(C(=O)Nc3cccnc3)cc2N1 (centres undefined)	n	n	n	u	n	n
COc1ccc(F)cc1-c1cccc(C(=O)NCCNC(=O)c2ccc(Cl)nc2)c1	x	n	n	39.8µM	n	u
c1ccc(CCN2CCNc3cc(NCc4cccnc4)ncc3C2)cc1	n	n	n	50.1µM	n	50.1µM
CC(C)(C)NC(=O)N1CCC2(CC1)CC(Cc1nc(-c3cnccn3)no1)CCO2 (centres undefined)	n	n	n	n	n	n
COc1ccccc1-c1cccc(CN2CCC(NC(C)=O)CC2)c1	x	n	n	n	n	u
CCCc1nnc(C[C@@H]2C[C@@H](C(C)C)[C@H](CN3CC[C@H](NC(C)=O)C3)C=C2C)o1	n	n	n	u	n	n
COc1ccc(S(=O)(=O)N2CC(=O)N(CC3CC3)C3(CCCCC3)C2)cc1	x	n	n	u	n	35µM
Cc1ccc(CN2C[C@@H]3C[C@H]2C(=O)N(CC2CC2)c2ccccc2O3)cc1	n	n	n	100µM	n	100µM
O=S(=O)(Cc1noc([C@@H]2C[C@@H](O)CN2Cc2cc3ccccc3o2)n1)c1ccc(F)cc1	n	n	n	u	n	n
Cn1ccc2c(C(=O)NCC3CCC(=O)N3)nc(-c3ccccc3)cc21 (centres undefined)	n	n	n	n	u	50.1µM
CCCCc1ccc(NC(=O)CN2C(=O)NC(c3ccc(C)cc3)C3=C2COC3=O)cc1 (centres undefined)	n	n	n	45µM	n	u
COc1ccc(Nc2ncc(-c3cnn(C)c3)c3c2OCC3)cc1	25µM	n	n	u	n	u
O=C(Cc1cccc(F)c1)N1CCOc2ccc(CN3CCc4ccccc4C3)cc2C1	n	n	n	u	n	u
CC(=O)Nc1cccc(-c2ccc3c(n2)CN(Cc2ccccc2C)C(=O)CO3)c1	n	n	u	u	n	u
O=C(C1CC1)N1CCC(CCOc2ccccc2)C1 (centres undefined)	x	n	n	n	n	n
CCC(C)C(=O)N1CCc2[nH]nc(C(=O)NCCCc3ccccc3)c2C1 (centres undefined)	n	n	n	11µM	n	u
CNC(=O)NCCc1ncc(C)n1C1CCCCCCC1	n	n	n	n	n	n
O=C(Cc1cccc(Cl)c1)N1CCCC(C(=O)N2CCC(c3ccccc3)CC2)C1 (centres undefined)	x	n	n	u	n	u
COC(=O)c1ccc2nc(C[C@@H]3C[C@@H](C(C)C)[C@H](CNC4CCN(C)CC4)C=C3C)[nH]c2c1	n	n	n	22.4µM	n	25.1µM
Cc1cc(C)c(CNC(=O)c2nc(-c3cccc(O)c3)cc3[nH]ccc23)c(=O)[nH]1	u	n	u	79.4µM	n	50.1µM
O=C(c1ccc(Cl)nc1)N1CCC(C(=O)N2CCC(N3Cc4ccccc4C3=O)CC2)CC1	x	n	n	n	n	n
O=C(c1ncccc1O)N1CCCC(CCc2cccc(C(F)(F)F)c2)C1 (centres undefined)	n	n	n	u	n	u
O=C(NCc1cccc(F)c1)c1nc2c(o1)CCN(CC1CCCC1)CC2	n	n	n	n	n	u
COc1ccc(C(=O)Nc2cc(C(C)C)c(O)c(S(=O)(=O)c3ccc(OC)cc3)c2C)cc1	x	n	n	x	n	x
COc1ccc(CCNC(=O)C2CCN(c3nccc(Nc4ccc(C)cc4)n3)CC2)cc1	x	n	n[12.5 µM]	u	n	u
Cc1ccncc1-c1c(C)nn2c1N(C(=O)c1cccc(Cl)c1)CCC2	n	n	n	n	n	u
